Measurements: the supplement of paper PMC10515830
Structures can show the parent of a compound that is named as a salt.

The compounds below were run on Danio rerio larvae (5 dpf) (assay: difference in excitability vs DMSO (percentage points); higher = more excitable than DMSO). Details: 10 µM; exposure time 6 h.
How it was run: (§1)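 Library compounds were tested at 10 µM final in 100 µL egg water on wild-type 5 dpf zebrafish larvae in 96-well plates for 6 h, with 48 larvae per compound. After 3 h, plates at 28.5 ℃ were imaged every 6 s during a 3-h run of moving lines and 100 ms, 400Hz tones. Behaviours were quantified by Z-LaP Tracker and reported as the compound mean less the vehicle control mean, in percentage points.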

| SMILES | difference in excitability |
| --- | --- |
| Nc1ncnc2c1ncn2[C@@H]1O[C@H](CO)[C@@H](O)[C@H]1O [Adenosine] | 1.75 |
| S=c1nc[nH]c2nc[nH]c12 [6-Mercaptopurine (hydrate)] | 6.66 |
| Cn1nnc(-c2ccc(-c3ccc(N4C[C@H](COP(=O)(O)O)OC4=O)cc3F)cn2)n1 [Tedizolid Phosphate] | -1.24 |
| CC(=O)N(CC(O)CO)c1c(I)c(C(=O)NCC(O)CO)c(I)c(C(=O)NCC(O)CO)c1I (centres undefined) [Iohexol] | 1.55 |
| O=C(O)CCc1nc(-c2ccccc2)c(-c2ccccc2)o1 [Oxaprozin] | 17.9 |
| CC(C)(C)NC[C@H](O)COc1cccc2c1CCCC2=O [Levobunolol (hydrochloride)] | 5.55 |
| C#C[C@]1(O)CC[C@H]2[C@@H]3CCc4cc(O)ccc4[C@H]3CC[C@@]21C [Ethynyl Estradiol] | 3.58 |
| CCN(CC)CC(=O)Nc1c(C)cccc1C [Lidocaine] | 4.55 |
| COc1cccc2c1C(=O)c1c(O)c3c(c(O)c1C2=O)C[C@@](O)(C(=O)CO)C[C@@H]3O[C@H]1C[C@H](N)[C@H](O)[C@H](C)O1 [Doxorubicin (hydrochloride)] | 6.65 |
| CCCN(CCC)S(=O)(=O)c1ccc(C(=O)O)cc1 [Probenecid] | -3.91 |
| CCNC(=O)CCC/C=C\C[C@@H]1[C@@H](/C=C/[C@@H](O)CCc2ccccc2)[C@H](O)C[C@@H]1O [17-phenyl trinor Prostaglandin F2α ethyl amide] | 12.5 |

What follows are compounds tested on Danio rerio larvae (5 dpf) (assay: difference in startle response vs DMSO (percentage points); higher = stronger startle than DMSO). Details: 10 µM; exposure time 6 h.
How it was run: as §1

| SMILES | difference in startle response |
| --- | --- |
| CC(C)NCC(O)c1ccc(NS(C)(=O)=O)cc1 (centres undefined) [Sotalol (hydrochloride)] | -2.26 |
| CO[C@H]1C[C@@H]2CC[C@@H](C)[C@@](O)(O2)C(=O)C(=O)N2CCCC[C@H]2C(=O)O[C@H]([C@H](C)C[C@@H]2CC[C@@H](O)[C@H](OC)C2)CC(=O)[C@H](C)/C=C(\C)[C@@H](O)[C@@H](OC)C(=O)[C@H](C)C[C@H](C)/C=C/C=C/C=C/1C [Rapamycin] | -2.33 |
| CC(C(=O)O)c1cccc(C(=O)c2ccccc2)c1 (racemic) [(±)-Ketoprofen] | -1.06 |
| CC(=O)O[C@H]1Cc2ccccc2N(C(N)=O)c2ccccc21 [Eslicarbazepine Acetate] | -0.316 |
| CCN[C@H]1C[C@H](C)S(=O)(=O)c2sc(S(N)(=O)=O)cc21 [Dorzolamide (hydrochloride)] | -3.95 |
| O=C(C1CCCCC1)N1CC(=O)N2CCc3ccccc3C2C1 (centres undefined) [Praziquantel] | 13.2 |
| CC(=O)NO [Acetohydroxamic Acid] | 9 |
| OC(c1cc(C(F)(F)F)nc2c(C(F)(F)F)cccc12)C1CCCCN1 (centres undefined) [Mefloquine (hydrochloride)] | -3.76 |
| CC(C)NCC(O)COc1ccc(CC(N)=O)cc1 (racemic) [(±)-Atenolol] | -0.206 |
| C[C@@H]1NC(=O)[C@@H](N)CNC(=O)[C@H](C2CCNC(=N)N2)NC(=O)/C(=C/NC(N)=O)NC(=O)[C@H](CNC(=O)CC(N)CCCN)NC1=O.N=C1NCC[C@H]([C@@H]2NC(=O)/C(=C/NC(N)=O)NC(=O)[C@H](CNC(=O)C[C@@H](N)CCCN)NC(=O)[C@H](CO)NC(=O)[C@@H](N)CNC2=O)N1 [Capreomycin (sulfate)] | 3.05 |
| CC(C)(C(=O)O)c1ccc(C(O)CCCN2CCC(C(O)(c3ccccc3)c3ccccc3)CC2)cc1 (centres undefined) [Fexofenadine (hydrochloride)] | 2.98 |
| CCCCC[C@H](O)/C=C/[C@@H]1[C@H]2C/C(=C/CCCC(=O)O)O[C@H]2C[C@H]1O [Prostaglandin I2 (sodium salt)] | 3.79 |
| O=P(O)(O)C(O)(Cn1ccnc1)P(=O)(O)O [Zoledronic Acid (hydrate)] | -0.172 |
| Cc1ccc(O)c([C@H](CCN(C(C)C)C(C)C)c2ccccc2)c1 [Tolterodine (tartrate)] | -0.221 |
| O=C(O)C1(C(=O)O)CCC1.[NH2-].[NH2-].[Pt+2] [Carboplatin] | -1.15 |
| Nc1nc(NC2CC2)c2ncn([C@H]3C=C[C@@H](CO)C3)c2n1 [Abacavir (sulfate)] | -0.154 |
| CC(=O)N(O)CCCCCNC(=O)CCC(=O)N(O)CCCCCNC(=O)CCC(=O)N(O)CCCCCN [Deferoxamine (mesylate)] | -4.66 |
| CCNC(=O)[C@@H]1CCCN1C(=O)[C@H](CCCNC(=N)N)NC(=O)[C@H](CC(C)C)NC(=O)[C@@H](CC(C)C)NC(=O)[C@H](Cc1ccc(O)cc1)NC(=O)[C@H](CO)NC(=O)[C@H](Cc1c[nH]c2ccccc12)NC(=O)[C@H](Cc1c[nH]cn1)NC(=O)[C@@H]1CCC(=O)N1 [Leuprorelin (acetate)] | -0.397 |
| COc1cc2ncnc(Nc3ccc(F)c(Cl)c3)c2cc1NC(=O)/C=C/CN1CCCCC1 | 0.667 |

| SMILES | difference in startle response |
| --- | --- |
| COCCCC/C(=N\OCCN)c1ccc(C(F)(F)F)cc1 [Fluvoxamine (maleate)] | -1.76 |
| CC(C)N(CCCCOCC(=O)NS(C)(=O)=O)c1cnc(-c2ccccc2)c(-c2ccccc2)n1 | 6.8 |
| CC[C@H]1OC(=O)[C@H](C)[C@@H](O[C@H]2C[C@@](C)(OC)[C@@H](O)[C@H](C)O2)[C@H](C)[C@@H](O[C@@H]2O[C@H](C)C[C@H](N(C)C)[C@H]2O)[C@](C)(O)C[C@@H](C)C(=O)[C@H](C)[C@@H](O)[C@]1(C)O [Erythromycin] | -6.73 |
| N[C@H](C(=O)O)[C@H](O)c1ccc(O)c(O)c1 [Droxidopa] | 0.64 |
| Oc1ncnc2[nH]ncc12 [Allopurinol] | -2.34 |
| Clc1ccc(CCC(Cn2ccnc2)Sc2c(Cl)cccc2Cl)cc1 (centres undefined) [Butoconazole (nitrate)] | -10.1 |
| CNC(=C[N+](=O)[O-])NCCSCc1csc(CN(C)C)n1 [Nizatidine] | -1.69 |
| CC(=O)OCC(=O)[C@@]12N=C(C)O[C@@H]1C[C@H]1[C@@H]3CCC4=CC(=O)C=C[C@]4(C)[C@H]3[C@@H](O)C[C@@]12C [Deflazacort] | 3.69 |
| Nc1ncnc2c1ncn2[C@@H]1O[C@H](CO)[C@@H](O)[C@H]1O [Adenosine] | 6.58 |
| S=c1nc[nH]c2nc[nH]c12 [6-Mercaptopurine (hydrate)] | 2.46 |
| Cn1nnc(-c2ccc(-c3ccc(N4C[C@H](COP(=O)(O)O)OC4=O)cc3F)cn2)n1 [Tedizolid Phosphate] | 8.42 |
| CC(=O)N(CC(O)CO)c1c(I)c(C(=O)NCC(O)CO)c(I)c(C(=O)NCC(O)CO)c1I (centres undefined) [Iohexol] | 0.754 |
| O=C(O)CCc1nc(-c2ccccc2)c(-c2ccccc2)o1 [Oxaprozin] | -7.37 |
| CC(C)(C)NC[C@H](O)COc1cccc2c1CCCC2=O [Levobunolol (hydrochloride)] | 1.6 |
| C#C[C@]1(O)CC[C@H]2[C@@H]3CCc4cc(O)ccc4[C@H]3CC[C@@]21C [Ethynyl Estradiol] | -3.27 |
| CCN(CC)CC(=O)Nc1c(C)cccc1C [Lidocaine] | -4.05 |
| COc1cccc2c1C(=O)c1c(O)c3c(c(O)c1C2=O)C[C@@](O)(C(=O)CO)C[C@@H]3O[C@H]1C[C@H](N)[C@H](O)[C@H](C)O1 [Doxorubicin (hydrochloride)] | 3.55 |
| CCCN(CCC)S(=O)(=O)c1ccc(C(=O)O)cc1 [Probenecid] | 4.06 |
| CCNC(=O)CCC/C=C\C[C@@H]1[C@@H](/C=C/[C@@H](O)CCc2ccccc2)[C@H](O)C[C@@H]1O [17-phenyl trinor Prostaglandin F2α ethyl amide] | -5.26 |
